These results are taken from PubChem BioAssay AID504773 (Broad Institute, 2011).

SMILES strings stand for the structures. Potency and affinity values are given separately. Values without a mark were called inactive.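 How the source made its calls: active means polarization signal falls with dose and the fitted half-maximal concentration is at or below ten times the sample's top valid dose; inconclusive means flat curve at 30 to 70% inhibition, or poor fit; inactive means signal rises, flat within 30%, or potency beyond limit.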

This experiment deals with Golgi-associated PDZ and coiled-coil motif-containing protein (Homo sapiens) (UniProt Q9HD26). Kind of experiment: potency against CAL PDZ-peptide interaction – biochemical, fluorescence polarization, Cerulean-tagged CAL PDZ, cherry-picks, dose response (AID 504773).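 Further: 0% = DMSO neutral wells and -100% = excess unlabeled competitor peptide wells.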 The conditions noted are these: CAL PDZ-peptide binding, 1 h; series mostly up to 50 µM; activity change, negative = inhibition: at the top concentration. (In general: In fluorescence polarisation assays a small probe gives low polarisation when free and higher when bound to something large.)
For `CC(C)CNC(=O)CN1C(=O)NC(Cc2c[nH]c3ccccc23)C1=O` (stereo unspecified), the “activity change, negative = inhibition” value was 13.9%. `Cc1cc(C(=O)CN2CCCC2)c(C)n1-c1ccc(Cl)cc1`: the “activity change, negative = inhibition” value was -32%. As to `Cc1cccc(N=Nc2c(O)[nH]c3ccc(F)cc23)c1`, the “activity change, negative = inhibition” value was -79.4%. In the case of `Cc1ccc2nc3c(nc2c1)-c1ccccc1C3=O` it was 23.8%; in that of `O=C(OCC(=O)N1CCc2ccccc2C1)c1cccnc1Cl`, -20.7%; in that of `Cc1cc(C)c2nc(-c3ccncc3)cc(C(=O)N3CCN(Cc4ccccc4Cl)CC3)c2c1`, -33.1%.

Consider `CN(Cc1nccn1C)C(=O)c1cc(COc2ccc3ncccc3c2)on1`, for which the “activity change, negative = inhibition” value is 16.5%. The result for `COc1ccc(CN(C)C(C)C(=O)NC2CCCc3ccccc32)cc1` (stereo unspecified) reads -18.4%; that for `CCCn1nnnc1NCc1cc(Br)ccc1OC`, 7.73%; that for `CCOC(=O)/C(N=Nc1ccc2c(c1)OCO2)=C(\C)O`, -20.9%. In the case of `CC1CCCN(C(=O)Cc2cccc3ccccc23)C1` (stereo unspecified) it was 9.32%. As to `O=C(c1cc2cc([N+](=O)[O-])ccc2oc1=O)N1CCN(C2CCCCC2)CC1`, the “activity change, negative = inhibition” value is 24.9%. The result for `Cc1cccc(NS(=O)(=O)Cc2ccccc2)c1C` reads 33.6%.

For the compound `O=C(Nc1nccs1)c1ccc(F)c(S(=O)(=O)N2CCOCC2)c1`, the “activity change, negative = inhibition” value is 23.6%. Take `Cc1cccc(CN2CCc3c([nH]c4ccccc34)C2CC(C)C)n1` (stereo unspecified): the “activity change, negative = inhibition” value was 7.87%. Turning to `O=C(CCCn1c(=S)[nH]c2cc3c(cc2c1=O)OCO3)N1CCN(c2ccc(Cl)cc2)CC1`, the “activity change, negative = inhibition” value was 16.6%. Regarding `Cc1nn2c3ccccc3nc2c2ccccc12`, the “activity change, negative = inhibition” value is -34.8%. In the case of `O=C(NCc1ccccc1Cl)C1CC(=O)N(Cc2ccccc2)C1` (stereo unspecified) it was 11.4%; in that of `CCOC(=O)CCNC(=O)N1CCCC(CNS(=O)(=O)Cc2ccccc2)C1` (stereo unspecified), -0.597%. For the compound `Cc1ccc(CN(C(=O)c2ccco2)C(C(=O)NC2CCCC2)c2cccnc2)cc1` (stereo unspecified), the “activity change, negative = inhibition” value is 20.8%. Regarding `O=C(N/N=C/c1ccc(OCc2ccccc2)cc1)c1ccc(O)cc1`, the “activity change, negative = inhibition” value was 12%. As to `O=C(O)CC1(CC(=O)Nc2ccc(Br)cc2)CCCCC1`, the “activity change, negative = inhibition” value is 25.7%. The result for `Cc1cc(NC(=O)CSc2nnc(-c3ccccc3)c(-c3ccccc3)n2)no1` reads -11.7%.

With `CC(=O)N1CCN(c2ccc(NC(=O)c3cccc(Cl)c3Cl)cc2)CC1`, the “activity change, negative = inhibition” value was 11.3%. In the case of `S=C(NCCc1ccccc1)N1CCn2cccc2C1c1cccnc1` (stereo unspecified) it was 22.3%; in that of `C=CCNC(=S)Nc1ccc(C)c(S(=O)(=O)N2CCCCC2)c1`, -15.4%; in that of `CC(O)CNCCCOc1cccc(Oc2ccccc2)c1` (stereo unspecified), 40.7%. Turning to `CCCCN(CCCC)CCNC(=O)c1ccc2nc(-c3ccccc3NC(C)=O)c(=O)[nH]c2c1`, the “activity change, negative = inhibition” value is 24.7%. As to `O=C(NCCc1ccccc1)C1CCC(=O)N(CCCN2CCCC2=O)C1` (stereo unspecified), the “activity change, negative = inhibition” value was 22.9%.

As to `N=c1c(S(=O)(=O)c2ccc(Cl)cc2)cc2c(=O)n3ccccc3nc2n1C1CCCCC1`, the “activity change, negative = inhibition” value was 19.1%. For `COc1ccccc1Oc1coc2cc(OC(=O)N3CCOCC3)ccc2c1=O`, the “activity change, negative = inhibition” value is 1.18%. For the compound `CC(NS(=O)(=O)c1ccc(Cl)c(Cl)c1)C(=O)OCC(=O)Nc1ccc2c(c1)OCO2` (stereo unspecified), the “activity change, negative = inhibition” value was 1.21%.

Regarding `O=C(NNC(=O)c1c(F)cccc1F)c1sccc1-n1cccc1`, the “activity change, negative = inhibition” value was 12.1%. In the case of `COc1ccc2ccccc2c1CN(C)Cc1ccccc1` it was -18.8%. In the case of `CCOc1ccc(S(=O)(=O)N2CCCCC2)c(C)c1C`, the “activity change, negative = inhibition” value was -5.43%. On to `Cc1cc(Cl)c(Cl)cc1S(=O)(=O)NCCCn1ccnc1`, for which the “activity change, negative = inhibition” value is 24.4%.
